In PubChem BioAssay AID720519 (National Center for Advancing Translational Sciences (NCATS), 2013):
Records with an inconclusive call do not appear. A call without a number means that no potency is given here. The source made the active and inactive calls. Calls come from the whole dose curve; as a rule, active = well fitted activation curve with a large enough effect; inconclusive = small, poorly fitted or top-dose-only effect; inactive = flat fitted curve, though single readings scatter.

Assay: qHTS for Inhibitors of Cell Surface uPA Generation: Confirmatory Assay for Cherry-picked Compounds
Conditions: cell surface uPA activity generation, qHTS confirmation; series mostly up to 115 µM
Method in brief: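 RAW 264.7 cells at 4000/well, incubated overnight, then treated with compounds. After 24 h at 37 C, viability was read by ATPlite luminescence. An increase in signal indicates blocked uPA-dependent LF entry.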
Potency is the fitted concentration of half-maximal effect.

Compound	Potency
COc1cc(SC)ccc1C(=O)OCc1nc2ccsc2c(=O)[nH]1	inactive
O=C(CSc1nncs1)NC(=O)NCc1ccco1	inactive
Cc1ccc(S(=O)(=O)N2CCC(C(=O)OC(C)C(=O)NC3CCCCC3C)CC2)cc1 (stereo not drawn)	inactive
Cc1cc(SCc2ccc(Cl)cc2)nc(=O)[nH]1	inactive
Cc1nc([N+](=O)[O-])cn1CCCCN1C(=O)c2ccccc2C1=O	inactive
CCOc1cc(/C=N/Nc2cc(C)nc3ccc(C)cc23)ccc1O	inactive
O=C(O)COc1ccccc1/C=N/NC(=O)CNC(=O)c1ccco1	inactive
CCOC(=O)C1=C(C)NC(C)=C(C(=O)OCC)C1C(=O)OCC(=O)NCCc1ccccc1	9.27 µM (active)
COc1ccc(NS(=O)(=O)c2c(C)n(C)c(=O)n(C)c2=O)cc1OC	inactive
S=C(Nc1ccccc1Cl)N1CCCC(c2ccccc2)=N1	13.1 µM (active)
CCOCc1nnc(NC(=O)C2CCN(C(=O)C3CC(=O)N(c4ccc(C)cc4)C3)CC2)s1 (stereo not drawn)	inactive
CC(=O)Nc1ccc(NC(=O)CCCCCN2C(=O)c3ccccc3C2=O)cc1	inactive
Cc1ccc(S(=O)(=O)N2CCC(C)CC2)cc1	inactive
O=c1[nH]c2ccccc2cc1CN(CC1CCCO1)S(=O)(=O)c1ccccc1 (stereo not drawn)	inactive
CCC(C)NC(=O)c1ccc2nc(-c3ccc(OC)c(OC)c3)c(-c3ccc(OC)c(OC)c3)nc2c1 (stereo not drawn)	inactive
Cc1ccc2nc(Nc3ccc(Cl)cc3)c3nncn3c2c1	inactive
Cc1ccc(S(=O)(=O)NCC(=O)N/N=C/c2ccc(Cl)cc2)cc1	inactive
CCOC(=O)c1c(NC(=O)CC2SC(N)=NC2=O)sc2c1CCC(C)C2 (stereo not drawn)	inactive
[N-]=[N+]=NC1C[C@H](n2ccc(=O)[nH]c2=O)O[C@@H]1CO (stereo partly drawn)	inactive

Compound	Potency
C=CCNC(=S)NCC=C	inactive
COc1ccc(NC(=O)c2cccnc2N2CCOCC2)cc1	inactive
Cc1nn(CC(=O)OCC(=O)NC(C)c2ccccc2)c(C)c1[N+](=O)[O-] (stereo not drawn)	inactive
CS(=O)(=O)c1ccc(Cl)c(NC(=O)COC(=O)CNC(=O)c2cccs2)c1	inactive
Nc1nc2ccc(Br)cc2o1	inactive
CCOc1cc(S(=O)(=O)NC2CC(C)(C)NC(C)(C)C2)ccc1Cl	inactive
CC1(C(=O)OCC(=O)Nc2ccc(Cl)cn2)CC1(Cl)Cl (stereo not drawn)	inactive
Cc1c(C(=O)N(Cc2ccccc2Cl)C2CCS(=O)(=O)C2)oc2ccccc12 (stereo not drawn)	inactive
CC1(C)Oc2ccc3ccc(=O)oc3c2[C@@H](O)[C@H]1O	inactive
COc1ccccc1NC(=O)Cn1nnc(-c2ccccc2NC(=O)c2cc3ccccc3oc2=O)n1	inactive
CCCCCCCCCOC(=O)C1N2C(=O)[C@@H](NC(=O)COc3ccccc3)[C@H]2SC1(C)C (stereo partly drawn)	inactive
CCOC(=O)CN1C(=O)N[C@@H](c2ccco2)C(C(=O)OC)=C1C	inactive
CCC(COC)NC(=O)CCc1nnc(Cc2c[nH]c3ccccc23)o1 (stereo not drawn)	inactive
CCOc1cc(C)c(S(=O)(=O)N2CCCCC2)cc1C	inactive
O=S(=O)(c1ccc2nc(N3CCN(c4ccccc4)CC3)ccc2c1)N1CCCCC1	inactive
CCOCCCn1c(SCC(=O)Nc2oc(C)c3c(C)n[nH]c(=O)c23)nc2ccccc2c1=O	inactive
CC1CC(=O)Nc2ccccc2N1C(=O)Cn1cnc2ccc(Br)cc2c1=O (stereo not drawn)	inactive
CC(C)(C)S(=O)(=O)N1C[C@H]2CC/C=C\C/C(c3ccccc3)=C\2[C@@H]1CCO	inactive
CC1CN(C(=O)CCC(=O)NCc2ccccc2)c2ccccc2S1 (stereo not drawn)	inactive
